# Data taken from PubChem BioAssay (NCATS).
# Unmarked numbers belong to inactive results. Records with an inconclusive call do not appear. A call without a number means that no potency is given here. Calls of active or inactive are those of the source. Unless noted, calls come from the whole dose curve; as a rule, active = well fitted curve in the direction sought with a large enough effect; inconclusive = small, poorly fitted or top-dose-only effect, or another doubt; inactive = no such curve, though single readings can be large; an effect the other way counts as inactive or inconclusive.
# Legend:
# [1] = biological target: ATP-dependent 6-phosphofructokinase (Trypanosoma brucei brucei) (UniProt O15648); assay: qHTS Assay to Find Inhibitors of T. brucei phosphofructokinase: hit validation (AID 492961);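 note: luminescence reports ADP formed as PFK phosphorylates fructose-6-phosphate with ATP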; conditions: T. brucei PFK, ADP-Glo luminescence; series mostly up to 51.4 µM
# Sequence of ATP-dependent 6-phosphofructokinase (Trypanosoma brucei brucei) (O15648 whole entry, looked up): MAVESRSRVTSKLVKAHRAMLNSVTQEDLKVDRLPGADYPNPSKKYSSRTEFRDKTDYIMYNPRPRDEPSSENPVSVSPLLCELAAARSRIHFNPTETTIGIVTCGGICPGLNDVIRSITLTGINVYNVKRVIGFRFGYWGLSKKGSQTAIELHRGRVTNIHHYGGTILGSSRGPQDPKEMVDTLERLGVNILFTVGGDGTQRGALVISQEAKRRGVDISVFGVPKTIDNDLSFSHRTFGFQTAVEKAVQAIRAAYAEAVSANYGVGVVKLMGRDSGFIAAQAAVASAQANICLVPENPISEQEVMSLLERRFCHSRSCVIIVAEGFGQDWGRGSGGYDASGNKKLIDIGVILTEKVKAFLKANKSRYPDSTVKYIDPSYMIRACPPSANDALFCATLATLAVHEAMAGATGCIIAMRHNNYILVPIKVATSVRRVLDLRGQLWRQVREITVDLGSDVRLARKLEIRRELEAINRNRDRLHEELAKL
# Outline: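 Percent activity derived from corrected luminescence, normalized between 0x and 1x enzyme controls, then fitted to concentration-response curves. Conditions: 1.25 nM PFK, 0.1 mM ATP, 0.5 mM F6P, 45 min RT.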
# [2] = biological target: Ubiquitin carboxyl-terminal hydrolase 1 (Homo sapiens) (UniProt O94782); assay: Inhibitors of USP1/UAF1: Pilot qHTS (AID 504865); conditions: purified USP1/UAF1, Ub-rhodamine cleavage fluorescence; series mostly up to 114 µM; note: nearly all actives have a fitted effect of over 35% in size; note: potency is the fitted concentration of half-maximal effect
# Sequence of Ubiquitin carboxyl-terminal hydrolase 1 (Homo sapiens) (O94782 whole entry, looked up): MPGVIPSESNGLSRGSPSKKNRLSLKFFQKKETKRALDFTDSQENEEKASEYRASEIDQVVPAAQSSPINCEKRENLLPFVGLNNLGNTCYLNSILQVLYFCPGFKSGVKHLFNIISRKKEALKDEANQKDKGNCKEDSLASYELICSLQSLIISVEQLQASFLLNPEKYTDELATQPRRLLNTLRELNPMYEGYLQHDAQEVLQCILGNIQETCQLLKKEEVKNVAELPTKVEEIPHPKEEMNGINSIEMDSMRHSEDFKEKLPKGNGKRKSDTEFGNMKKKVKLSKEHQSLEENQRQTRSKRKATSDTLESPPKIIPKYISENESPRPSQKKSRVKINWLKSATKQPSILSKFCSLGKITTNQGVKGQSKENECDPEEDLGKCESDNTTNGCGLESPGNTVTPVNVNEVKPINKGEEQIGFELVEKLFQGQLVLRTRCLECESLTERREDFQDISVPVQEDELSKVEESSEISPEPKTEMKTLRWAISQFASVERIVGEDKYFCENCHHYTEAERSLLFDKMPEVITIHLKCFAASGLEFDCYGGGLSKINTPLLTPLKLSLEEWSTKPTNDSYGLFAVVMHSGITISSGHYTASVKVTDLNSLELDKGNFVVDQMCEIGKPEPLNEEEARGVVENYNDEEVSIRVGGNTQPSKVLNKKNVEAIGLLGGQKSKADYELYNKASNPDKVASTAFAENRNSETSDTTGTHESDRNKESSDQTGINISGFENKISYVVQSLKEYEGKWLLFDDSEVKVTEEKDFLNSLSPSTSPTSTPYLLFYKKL
# Outline: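 Deubiquitinase activity followed as kinetic rhodamine fluorescence release from 150 nM Ub-Rho. 1 nM USP1/UAF1 with compound, after 15 min room-temperature preincubation, in HEPES pH 7.8 buffer containing TCEP, EDTA, BSA and Tween-20.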
# [3] = biological target: DNA dC->dU-editing enzyme APOBEC-3G (Homo sapiens) (UniProt Q9HC16); assay: qHTS for inhibitors of Vif-A3G interactions: Validation (AID 588379); conditions: Vif-A3G protein interaction assay; series mostly up to 46.1 µM
# Sequence of DNA dC->dU-editing enzyme APOBEC-3G (Homo sapiens) (Q9HC16 whole entry, looked up): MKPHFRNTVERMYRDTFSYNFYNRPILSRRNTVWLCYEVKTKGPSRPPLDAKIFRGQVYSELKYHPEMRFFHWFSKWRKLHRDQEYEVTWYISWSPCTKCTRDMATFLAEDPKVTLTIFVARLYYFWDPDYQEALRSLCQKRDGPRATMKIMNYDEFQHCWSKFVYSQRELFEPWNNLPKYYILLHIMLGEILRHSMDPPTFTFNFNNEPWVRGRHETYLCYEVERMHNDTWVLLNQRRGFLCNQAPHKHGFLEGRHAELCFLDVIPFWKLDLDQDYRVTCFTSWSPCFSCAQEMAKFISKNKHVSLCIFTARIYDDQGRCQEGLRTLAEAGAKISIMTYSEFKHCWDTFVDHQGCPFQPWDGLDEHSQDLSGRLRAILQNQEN
# Outline: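 HeLa cells stably expressing Vif and A3G-eYFP, 700 cells/well, incubated overnight at 37 deg C, then exposed to compound overnight at 37 deg C. Inhibition of Vif-mediated degradation read as increased yellow fluorescence (Ex 488/Em 500-530) by laser-scanning cytometry.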
# [4] = biological target: Glucocorticoid receptor (Homo sapiens) (UniProt P04150); assay: qHTS assay for small molecule antagonists of glucocorticoid receptor signaling (AID 588533; active = well fitted inhibition curve with a large enough effect in the signal ratio, with a control signal flat, not every such curve was filed as active; the % refers to the signal ratio;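 note: cells stimulated with 2 nM dexamethasone as agonist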); conditions: HeLa MMTV-bla, GRE beta-lactamase ratio, antagonist mode, 18 h; series mostly up to 76.8 µM
# Sequence of Glucocorticoid receptor (Homo sapiens) (P04150 whole entry, looked up): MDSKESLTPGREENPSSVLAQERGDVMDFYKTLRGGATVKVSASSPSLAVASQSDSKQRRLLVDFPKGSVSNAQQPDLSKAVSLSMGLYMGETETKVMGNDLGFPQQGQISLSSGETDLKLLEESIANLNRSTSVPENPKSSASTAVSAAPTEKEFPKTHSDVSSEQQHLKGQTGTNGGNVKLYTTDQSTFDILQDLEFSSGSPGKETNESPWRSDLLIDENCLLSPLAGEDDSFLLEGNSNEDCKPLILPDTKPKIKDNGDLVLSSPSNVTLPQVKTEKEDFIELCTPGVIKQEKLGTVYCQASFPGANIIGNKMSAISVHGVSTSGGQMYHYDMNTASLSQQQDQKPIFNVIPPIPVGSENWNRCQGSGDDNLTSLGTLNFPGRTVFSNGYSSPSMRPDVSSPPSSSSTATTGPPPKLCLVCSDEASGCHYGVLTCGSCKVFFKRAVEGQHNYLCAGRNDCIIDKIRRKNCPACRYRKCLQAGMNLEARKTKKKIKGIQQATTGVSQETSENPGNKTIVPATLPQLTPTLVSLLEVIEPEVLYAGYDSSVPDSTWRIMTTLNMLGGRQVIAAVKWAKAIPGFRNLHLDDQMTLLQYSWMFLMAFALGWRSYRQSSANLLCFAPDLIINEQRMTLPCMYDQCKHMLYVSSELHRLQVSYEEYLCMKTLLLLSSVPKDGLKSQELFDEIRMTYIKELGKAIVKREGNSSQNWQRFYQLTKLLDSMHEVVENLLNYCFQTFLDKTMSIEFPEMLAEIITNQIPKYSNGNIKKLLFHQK
# Outline: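 Antagonist-mode qHTS: compound titrations added to GRE-bla HeLa cells, then dexamethasone 2 nM final; 18 h, 37 C. CCF4 FRET fluorescence normalized to dexamethasone and DMSO; IC50 from Hill fit.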
smiles,measurement,setting,value
O=C1C(CCC(O)c2ccc(F)cc2)C(c2ccc(O)cc2)N1c1ccc(F)cc1 (centres undefined),outcome,[1],inactive
same,Potency,[2],inactive
CN1CC(=O)N2C(Cc3c([nH]c4ccccc34)[C@H]2c2ccc3c(c2)OCO3)C1=O (some centres undefined),outcome,[1],inactive
same,Potency,[2],inactive
Cc1cc(NC(=O)Nc2ccc(N(C)C)cc2)c2cc(F)cc(F)c2n1,Potency,[2],inactive
same,outcome,[3],inactive
COc1ccnc(CS(=O)c2nc3ccc(OC(F)F)cc3[nH]2)c1OC (centres undefined),outcome,[1],inactive
same,Potency,[2],inactive
CC1C(=O)OC2C(O)C34C5CC(C(C)(C)C)C36C(OC(=O)C6O)OC4(C(=O)O5)C12O (centres undefined),Potency,[2],inactive
same,outcome,[3],inactive
CS(=O)(=O)c1ccc(C2=C(c3ccccc3)C(=O)OC2)cc1,outcome,[1],inactive
same,Potency,[2],inactive
NCC1CCC(C(=O)O)CC1 (centres undefined),outcome,[1],inactive
same,Potency,[2],inactive
Nc1ccn([C@@H]2O[C@H](CO)[C@@H](O)[C@H]2O)c(=O)n1,Potency,[2],inactive
same,outcome,[3],inactive
O=C(O)c1nc(=O)[nH]c(=O)[nH]1,outcome,[1],inactive
same,Potency,[2],inactive
C[C@@H]1C[C@H]2[C@@H]3CCC4=CC(=O)C=C[C@]4(C)[C@@]3(F)[C@@H](O)C[C@]2(C)[C@@]1(O)C(=O)CO,outcome,[4],inactive
COc1cc2c(cc1OC)CC(=O)N(CCCN(C)C[C@H]1Cc3cc(OC)c(OC)cc31)CC2,outcome,[1],inactive
same,Potency,[2],inactive
CC(C)CN(C[C@@H](O)[C@H](Cc1ccccc1)NC(=O)O[C@H]1CO[C@H]2OCC[C@H]21)S(=O)(=O)c1ccc(N)cc1,outcome,[1],inactive
same,Potency,[2],inactive
OC(c1cc(C(F)(F)F)nc2c(C(F)(F)F)cccc12)C1CCCCN1 (centres undefined),Potency,[2],inactive
Clc1ccc(COC(Cn2ccnc2)c2ccc(Cl)cc2Cl)c(Cl)c1 (centres undefined),outcome,[1],inactive
N#CC(c1ccc(Cl)cc1)c1c(Cl)cc(-n2ncc(=O)[nH]c2=O)cc1Cl (centres undefined),outcome,[1],inactive
same,Potency,[2],79.4 µM (active)
CCCCC(C=O)NC(=O)C(CC(C)C)NC(=O)OCc1ccccc1 (centres undefined),Potency,[2],inactive
same,outcome,[3],inactive
Cc1ccc(NC(=O)c2cccc(N(C)C)c2)cc1NC(=O)c1ccc(O)cc1,Potency,[2],inactive
same,outcome,[3],inactive
COc1ccc(CCN(C)CCCOc2ccc(S(=O)(=O)c3[nH]c4ccccc4c3C(C)C)cc2)cc1OC,outcome,[3],inactive
COc1nccc(-c2c(-c3ccc(F)cc3)ncn2C2CCC(O)CC2)n1 (centres undefined),Potency,[2],inactive
same,outcome,[3],inactive
